Columns and labels:
Details in all cases: concentration: 1 μM, replicates: in singlicate; n = 1
[1] = test system: AXL
[2] = test system: T1, BIKE
T1 construct: gene BMP2K

[3] = test system: BLK
[4] = test system: BMPR1A
[5] = test system: BMPR1B
[6] = test system: BMPR2
[7] = test system: BMX
[8] = test system: BRAF
[9] = test system: T2, BRK
T2 construct: gene PTK6

[10] = test system: BRSK1
[11] = test system: BRSK2
[12] = test system: BTK
[13] = test system: BUB1
[14] = test system: CAMK1B
[15] = test system: CAMK1D
[16] = test system: CAMK1G
[17] = test system: CAMK1
[18] = test system: CAMK2A
[19] = test system: CAMK2B
[20] = test system: CAMK2D
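Further: KINOMEscan kinase panel screen.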

O=C1NC(=O)C(c2ccccc2)=C1Nc1cccc(O)c1 [SB-390534]
%Inh [1]: 27%
%Inh [2]: 4%
%Inh [3]: 6%
%Inh [4]: 2%
%Inh [5]: 0%
%Inh [6]: 10%
%Inh [7]: 15%
%Inh [8]: 0%
%Inh [9]: 0%
%Inh [10]: 2%
%Inh [11]: 0%
%Inh [12]: 0%
%Inh [13]: 0%
%Inh [14]: 0%
%Inh [15]: 0%
%Inh [16]: 0%
%Inh [17]: 0%
%Inh [18]: 17%
%Inh [19]: 0%
%Inh [20]: 62%

Cc1ccc(Oc2ccc(Nc3ncnc4cc[nH]c34)cc2C)cn1
%Inh [1]: 25%
%Inh [2]: 4%
%Inh [3]: 0%
%Inh [4]: 34%
%Inh [5]: 1%
%Inh [6]: 13%
%Inh [7]: 20%
%Inh [8]: 0%
%Inh [9]: 0%
%Inh [10]: 10%
%Inh [11]: 19%
%Inh [12]: 19%
%Inh [13]: 0%
%Inh [14]: 0%
%Inh [15]: 34%
%Inh [16]: 0%
%Inh [17]: 16%
%Inh [18]: 0%
%Inh [19]: 0%
%Inh [20]: 0%

Cc1cc(Nc2nc(-c3cccc(C)n3)nc3ccccc23)ccn1 [GW872411]
%Inh [1]: 0%
%Inh [2]: 0%
%Inh [3]: 0%
%Inh [4]: 3%
%Inh [5]: 0%
%Inh [6]: 0%
%Inh [7]: 0%
%Inh [8]: 0%
%Inh [9]: 0%
%Inh [10]: 0%
%Inh [11]: 13%
%Inh [12]: 0%
%Inh [13]: 0%
%Inh [14]: 0%
%Inh [15]: 0%
%Inh [16]: 0%
%Inh [17]: 0%
%Inh [18]: 0%
%Inh [19]: 0%
%Inh [20]: 0%

COc1ccc(-c2cc3c(C)nc(N)nc3n([C@H]3CC[C@H](OCCO)CC3)c2=O)cn1
%Inh [1]: 0%
%Inh [2]: 22%
%Inh [3]: 2%
%Inh [4]: 5%
%Inh [5]: 1%
%Inh [6]: 0%
%Inh [7]: 0%
%Inh [8]: 0%
%Inh [9]: 0%
%Inh [10]: 28%
%Inh [11]: 0%
%Inh [12]: 0%
%Inh [13]: 0%
%Inh [14]: 7%
%Inh [15]: 0%
%Inh [16]: 0%
%Inh [17]: 0%
%Inh [18]: 0%
%Inh [19]: 0%
%Inh [20]: 0%

CCc1nc(-c2cccc(C)c2)c(-c2ccncc2)s1
%Inh [1]: 0%
%Inh [2]: 3%
%Inh [3]: 0%
%Inh [4]: 0%
%Inh [5]: 0%
%Inh [6]: 0%
%Inh [7]: 0%
%Inh [8]: 50%
%Inh [9]: 7%
%Inh [10]: 0%
%Inh [11]: 0%
%Inh [12]: 0%
%Inh [13]: 35%
%Inh [14]: 9%
%Inh [15]: 23%
%Inh [16]: 0%
%Inh [17]: 8%
%Inh [18]: 0%
%Inh [19]: 0%
%Inh [20]: 0%

COc1cc2ncn(-c3cc(OCc4ccncc4)c(C(N)=O)s3)c2cc1OC [GSK336313]
%Inh [1]: 0%
%Inh [2]: 14%
%Inh [3]: 0%
%Inh [4]: 0%
%Inh [5]: 0%
%Inh [6]: 0%
%Inh [7]: 2%
%Inh [8]: 0%
%Inh [9]: 0%
%Inh [10]: 0%
%Inh [11]: 0%
%Inh [12]: 0%
%Inh [13]: 4%
%Inh [14]: 24%
%Inh [15]: 25%
%Inh [16]: 47%
%Inh [17]: 24%
%Inh [18]: 0%
%Inh [19]: 0%
%Inh [20]: 37%

CCn1c(-c2ccoc2)nc2cnccc21 [SB-733887]
%Inh [1]: 5%
%Inh [2]: 6%
%Inh [3]: 0%
%Inh [4]: 0%
%Inh [5]: 10%
%Inh [6]: 20%
%Inh [7]: 0%
%Inh [8]: 1%
%Inh [9]: 0%
%Inh [10]: 0%
%Inh [11]: 0%
%Inh [12]: 0%
%Inh [13]: 59%
%Inh [14]: 0%
%Inh [15]: 8%
%Inh [16]: 0%
%Inh [17]: 2%
%Inh [18]: 0%
%Inh [19]: 0%
%Inh [20]: 0%

COc1cc2nccc(Nc3cccc(Oc4ccccc4)c3)c2cc1OC.Cl [GW284543]
%Inh [1]: 0%
%Inh [2]: 1%
%Inh [3]: 69%
%Inh [4]: 0%
%Inh [5]: 0%
%Inh [6]: 0%
%Inh [7]: 0%
%Inh [8]: 0%
%Inh [9]: 60%
%Inh [10]: 0%
%Inh [11]: 1%
%Inh [12]: 24%
%Inh [13]: 38%
%Inh [14]: 28%
%Inh [15]: 0%
%Inh [16]: 0%
%Inh [17]: 2%
%Inh [18]: 0%
%Inh [19]: 0%
%Inh [20]: 6%

COc1ccc(-c2coc3ccc(-c4nnc(SCc5cccc(C#N)c5)o4)cc23)cc1
%Inh [1]: 21%
%Inh [2]: 0%
%Inh [3]: 0%
%Inh [4]: 14%
%Inh [5]: 17%
%Inh [6]: 18%
%Inh [7]: 28%
%Inh [8]: 0%
%Inh [9]: 10%
%Inh [10]: 0%
%Inh [11]: 10%
%Inh [12]: 0%
%Inh [13]: 0%
%Inh [14]: 6%
%Inh [15]: 23%
%Inh [16]: 8%
%Inh [17]: 26%
%Inh [18]: 0%
%Inh [19]: 0%
%Inh [20]: 7%

OCCCNc1nccc(-c2c(-c3cccc(C(F)(F)F)c3)nn3cc(C(F)(F)F)ccc23)n1 [GW630813]
%Inh [1]: 0%
%Inh [2]: 0%
%Inh [3]: 33%
%Inh [4]: 0%
%Inh [5]: 0%
%Inh [6]: 0%
%Inh [7]: 13%
%Inh [8]: 0%
%Inh [9]: 0%
%Inh [10]: 0%
%Inh [11]: 0%
%Inh [12]: 0%
%Inh [13]: 42%
%Inh [14]: 0%
%Inh [15]: 14%
%Inh [16]: 1%
%Inh [17]: 11%
%Inh [18]: 0%
%Inh [19]: 0%
%Inh [20]: 22%

CCC(=O)c1c(-c2ccccc2)c2cc(Cl)ccc2c(=O)n1Cc1ccc(C(=O)O)cc1
%Inh [1]: 0%
%Inh [2]: 0%
%Inh [3]: 0%
%Inh [4]: 0%
%Inh [5]: 0%
%Inh [6]: 4%
%Inh [7]: 0%
%Inh [8]: 48%
%Inh [9]: 0%
%Inh [10]: 0%
%Inh [11]: 0%
%Inh [12]: 0%
%Inh [13]: 0%
%Inh [14]: 0%
%Inh [15]: 0%
%Inh [16]: 0%
%Inh [17]: 0%
%Inh [18]: 0%
%Inh [19]: 0%
%Inh [20]: 0%

FC(F)(F)c1ccc(-c2ncn(CCCN3CCOCC3)c2-c2ccncc2)cc1 [SB-217780]
%Inh [1]: 40%
%Inh [2]: 13%
%Inh [3]: 4%
%Inh [4]: 7%
%Inh [5]: 0%
%Inh [6]: 39%
%Inh [7]: 1%
%Inh [8]: 0%
%Inh [9]: 4%
%Inh [10]: 13%
%Inh [11]: 7%
%Inh [12]: 0%
%Inh [13]: 0%
%Inh [14]: 35%
%Inh [15]: 23%
%Inh [16]: 3%
%Inh [17]: 0%
%Inh [18]: 0%
%Inh [19]: 0%
%Inh [20]: 3%

Cl.c1ccc(Cn2cnc3cc(Nc4ncnc5ccccc45)ccc32)cc1 [GW272142]
%Inh [1]: 0%
%Inh [2]: 34%
%Inh [3]: 0%
%Inh [4]: 0%
%Inh [5]: 0%
%Inh [6]: 0%
%Inh [7]: 6%
%Inh [8]: 0%
%Inh [9]: 11%
%Inh [10]: 4%
%Inh [11]: 0%
%Inh [12]: 0%
%Inh [13]: 38%
%Inh [14]: 31%
%Inh [15]: 0%
%Inh [16]: 0%
%Inh [17]: 0%
%Inh [18]: 0%
%Inh [19]: 0%
%Inh [20]: 15%

COc1cc2nccc(Nc3ccc(OCc4ccc(NC(C)=O)cc4)cc3)c2cc1OC.Cl [GW440135]
%Inh [1]: 13%
%Inh [2]: 0%
%Inh [3]: 26%
%Inh [4]: 24%
%Inh [5]: 0%
%Inh [6]: 8%
%Inh [7]: 26%
%Inh [8]: 6%
%Inh [9]: 36%
%Inh [10]: 0%
%Inh [11]: 0%
%Inh [12]: 0%
%Inh [13]: 46%
%Inh [14]: 31%
%Inh [15]: 8%
%Inh [16]: 0%
%Inh [17]: 5%
%Inh [18]: 0%
%Inh [19]: 0%
%Inh [20]: 4%

Cc1ccc(-c2ccc3c(ccc4sc5c(c43)NC[C@@H](C)N=C5N(C)C)n2)cn1
%Inh [1]: 0%
%Inh [2]: 0%
%Inh [3]: 0%
%Inh [4]: 0%
%Inh [5]: 0%
%Inh [6]: 0%
%Inh [7]: 0%
%Inh [8]: 0%
%Inh [9]: 0%
%Inh [10]: 0%
%Inh [11]: 0%
%Inh [12]: 0%
%Inh [13]: 0%
%Inh [14]: 0%
%Inh [15]: 0%
%Inh [16]: 0%
%Inh [17]: 0%
%Inh [18]: 0%
%Inh [19]: 0%
%Inh [20]: 0%

CCCC(=O)Nc1n[nH]c2ncc(-c3cccc4ccccc34)cc12 [SB-642057]
%Inh [1]: 18%
%Inh [2]: 28%
%Inh [3]: 0%
%Inh [4]: 12%
%Inh [5]: 5%
%Inh [6]: 0%
%Inh [7]: 0%
%Inh [8]: 0%
%Inh [9]: 0%
%Inh [10]: 0%
%Inh [11]: 0%
%Inh [12]: 0%
%Inh [13]: 35%
%Inh [14]: 7%
%Inh [15]: 14%
%Inh [16]: 11%
%Inh [17]: 0%
%Inh [18]: 0%
%Inh [19]: 0%
%Inh [20]: 14%
